Records with an inconclusive call do not appear. The source made the active and inactive calls. Calls follow the shape of the dose curve; as a rule, active = well fitted curve in the direction sought with a large enough effect in the repeat runs; inconclusive = weak or mixed curves; inactive = no such curve, though single readings can be large; an effect the other way counts as inactive or inconclusive.
Columns and labels:
[1] = qHTS RealTime-Glo MT Cell Viability Assay in HepG2 cells - 40 hour (AID 1224870); also: nearly all actives have a fitted effect of over 50% in size
Summary of the method: (§1)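 HepG2 cells (600/well) mixed with RealTime-Glo MT reagent, settled 5 h at 37 C/5% CO2 before compound addition. Nonlytic NanoLuc luminescence from viable-cell prosubstrate reduction read repeatedly during 40 h treatment at 37 C.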

[2] = A CellTox Green Cytotoxicity Assay to monitor cytotoxicity in HEK293 cells - 40 hour (AID 1224871); also: nearly all actives have a fitted effect of over 45% in size
Summary of the method: (§2)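 Fluorescence from a DNA-binding dye excluded by viable cells was measured repeatedly in the same HEK293 wells (600 cells/well) during continuous compound exposure at 37 C. Each assay gives one read point: 0, 8, 16, 24, 32 or 40 h.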

[3] = qHTS RealTime-Glo MT Cell Viability Assay in HEK293 cells - 16 hour (AID 1224872); also: top concentration of the series differs between compounds; nearly all actives have a fitted effect of over 50% in size
Summary of the method: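 HEK293 cells seeded with NanoLuc/prosubstrate reagent, rested 5 h at 37 C, then dosed and kept at 37 C up to 40 h. Nonlytic real-time luminescence from viable cells read at 0, 8, 16, 24, 32 and 40 h.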

[4] = qHTS RealTime-Glo MT Cell Viability Assay in HepG2 cells - 8 hour (AID 1224873); also: nearly all actives have a fitted effect of over 55% in size
Summary of the method: as §1

[5] = qHTS RealTime-Glo MT Cell Viability Assay in HEK293 cells - 40 hour (AID 1224874); conditions: RealTime-Glo luminescence; max response: stronger effect = lower value; also: nearly all actives have a fitted effect of over 50% in size
Summary of the method: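 Luminescence, which tracks viable cell number through reduction of the prosubstrate to a NanoLuc substrate, was read over continuous 37 C culture. Cells (600/well) were premixed with reagent and rested 5 h before 23 nL of compound in DMSO was pinned.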

[6] = A CellTox Green Cytotoxicity Assay to monitor cytotoxicity in HEK293 cells - 24 hour (AID 1224875); also: series mostly up to about 77 µM; nearly all actives have a fitted effect of over 45% in size
Summary of the method: as §2

[7] = A CellTox Green Cytotoxicity Assay to monitor cytotoxicity in HepG2 cells - 16 hour (AID 1224876); also: nearly all actives have a fitted effect of over 45% in size
Summary of the method: (§3)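 Real-time cytotoxicity: fluorescence of a cell-impermeant cyanine dye binding DNA of dead HepG2 cells, measured repeatedly (0–40 h) during compound exposure at 37 C. Cells seeded 600/well with reagent, dosed after 5 h.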

[8] = A CellTox Green Cytotoxicity Assay to monitor cytotoxicity in HepG2 cells - 24 hour (AID 1224878); also: nearly all actives have a fitted effect of over 45% in size
Summary of the method: as §3

[9] = A CellTox Green Cytotoxicity Assay to monitor cytotoxicity in HepG2 cells - 40 hour (AID 1224879); also: nearly all actives have a fitted effect of over 40% in size
Summary of the method: as §3

[10] = qHTS RealTime-Glo MT Cell Viability Assay in HepG2 cells - 32 hour (AID 1224877); also: nearly all actives have a fitted effect of over 55% in size
Summary of the method: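 HepG2 cells (600/well) were dispensed with RealTime-Glo reagents, incubated 5 h at 37 °C, then treated with compounds in DMSO for up to 40 h. Nonlytic NanoLuc luminescence reflecting viable cells was read at each stated time point.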
% is scaled to controls: 0 for no effect and ±100 for the full control effect.

N#CN
inactive: Potency [1] | Potency [2] | Potency [3] | outcome [4] | max response [5] 4.8% | Potency [6] | Potency [7] | Potency [8] | Potency [9]

NNC(N)=O
inactive: Potency [1] | Potency [2] | Potency [3] | outcome [4] | Potency [6] | Potency [7] | Potency [10] | Potency [8] | Potency [9]

CC1NCCOC1c1ccccc1 (stereo not drawn)
inactive: Potency [1] | Potency [2] | Potency [3] | outcome [4] | Potency [6] | Potency [7] | Potency [10] | Potency [8] | Potency [9]

C#CC(C)(C)O
inactive: Potency [1] | Potency [2] | Potency [3] | outcome [4] | max response [5] 6.71% | Potency [6] | Potency [7] | Potency [8] | Potency [9]

O=C(O)c1c(Cl)ccc2cc(Cl)cnc12
inactive: Potency [1] | Potency [2] | Potency [3] | outcome [4] | max response [5] 17.7% | Potency [6] | Potency [7] | Potency [8] | Potency [9]

CCOC(=O)N(C)N=O
inactive: Potency [1] | Potency [2] | Potency [3] | outcome [4] | max response [5] 1.11% | Potency [6] | Potency [7] | Potency [10] | Potency [9]

C[N+]1(C)CCCCC1
inactive: Potency [1] | Potency [2] | Potency [3] | outcome [4] | max response [5] 19.2% | Potency [6] | Potency [7] | Potency [10] | Potency [9]

CC(=NC#N)N(C)Cc1ccc(Cl)nc1
inactive: Potency [1] | Potency [2] | Potency [3] | outcome [4] | max response [5] 8.58% | Potency [6] | Potency [7] | Potency [8] | Potency [9]

CC[C@@H](CO)NC(=O)[C@@H]1C=C2c3cccc4[nH]cc(c34)C[C@H]2N(C)C1
inactive: Potency [1] | Potency [2] | Potency [3] | outcome [4] | Potency [6] | Potency [7] | Potency [10] | Potency [8] | Potency [9]

N#CC(Br)(Br)C(N)=O
inactive: Potency [1] | Potency [2] | Potency [3] | outcome [4] | max response [5] -10% | Potency [6] | Potency [10]

CN(CCO)CCO
inactive: Potency [1] | Potency [2] | Potency [3] | outcome [4] | Potency [6] | Potency [7] | Potency [10] | Potency [8] | Potency [9]

COc1cc(CCN)cc(OC)c1OC
inactive: Potency [1] | Potency [2] | Potency [3] | outcome [4] | max response [5] -4.29% | Potency [6] | Potency [7] | Potency [8] | Potency [9]

CC(=O)CN(CC(C)=O)N=O
inactive: Potency [1] | Potency [2] | Potency [3] | outcome [4] | Potency [6] | Potency [7] | Potency [10] | Potency [8] | Potency [9]

COc1ccc(C=O)cc1O
inactive: Potency [1] | Potency [2] | Potency [3] | outcome [4] | Potency [6] | Potency [7] | Potency [10] | Potency [8] | Potency [9]

Nc1c(Cl)c(F)nc(OCC(=O)O)c1Cl
inactive: Potency [1] | Potency [2] | Potency [3] | outcome [4] | max response [5] 2.97% | Potency [6] | Potency [7] | Potency [8] | Potency [9]

CCC(C)(C#N)N=NC(C)(C#N)CC (stereo not drawn)
inactive: Potency [1] | Potency [2] | Potency [3] | outcome [4] | max response [5] 2.46% | Potency [6] | Potency [7] | Potency [10] | Potency [9]

CS(=O)(=O)Cl
inactive: Potency [1] | Potency [2] | Potency [3] | outcome [4] | max response [5] -0.619% | Potency [6] | Potency [7] | Potency [8] | Potency [9]

ClC(Cl)(Cl)Cl
inactive: Potency [1] | Potency [2] | Potency [3] | outcome [4] | max response [5] 2.56% | Potency [6] | Potency [7] | Potency [8] | Potency [9]

NNCc1ccccc1
inactive: Potency [1] | Potency [2] | Potency [3] | outcome [4] | Potency [6] | Potency [7] | Potency [10] | Potency [8]

O=[N+]([O-])CCO
inactive: Potency [1] | Potency [2] | Potency [3] | outcome [4] | max response [5] 3.11% | Potency [6] | Potency [10]

BrCCc1ccccc1
inactive: Potency [1] | Potency [2] | Potency [3] | outcome [4] | max response [5] -1.95% | Potency [6] | Potency [7] | Potency [8] | Potency [9]

C(COCC1CO1)OCC1CO1 (stereo not drawn)
inactive: Potency [1] | Potency [2] | Potency [3] | Potency [6] | Potency [7] | Potency [10] | Potency [9]

CNC(=O)Oc1cc(C)c(N(C)C)c(C)c1
inactive: Potency [1] | Potency [2] | Potency [3] | max response [5] -10.9% | Potency [6] | Potency [7] | Potency [10] | Potency [8] | Potency [9]

CCOP(=S)(OCC)Oc1ccc(Cl)cc1Cl
inactive: Potency [1] | Potency [2] | Potency [3] | max response [5] 2.64% | Potency [6] | Potency [7] | Potency [10] | Potency [8] | Potency [9]

Cc1ccc2cc(C)ccc2c1
inactive: Potency [1] | Potency [2] | outcome [4] | max response [5] 8.7% | Potency [6] | Potency [7]

OP(O)c1ccccc1
inactive: Potency [1] | Potency [2] | Potency [3] | max response [5] 9.39% | Potency [6] | Potency [7] | Potency [10] | Potency [9]
